Wnt bcat act = activates Wnt/beta-catenin signaling in a reporter cell assay; activation, % at 9.35 µM; activator, plate reader; 1.2% of 300,000 active; in the data active = activation above about 30%, passing the limit was not always enough; inconclusive = no clear call, values can overlap the other calls
esBAF inh = blocks esBAF chromatin remodeling in mouse ES cells; Bmi1-luciferase knock-in reporter, 24 h; 100% = twice the neutral-well signal; reporter increase, % at 12.5 µM; 2% of 350,000 active; in the data active = activation above about 40%; inconclusive = no clear call, values can overlap the other calls;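 note: a rise in the Bmi1 reporter signal indicates esBAF inhibition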
MITF TRPM1 HTS = increases MITF-driven TRPM1 promoter luciferase signal; SK-MEL-5 TRPM1-promoter luciferase, 24 h; % of positive control, neutral wells = 0; activation, % at 12.5 µM; 0.75% of 300,000 active; AID 588334;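 active = mean activation of at least 80% with every replicate also reaching 80%; inconclusive = mean reaches 80% but some replicate falls short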
HSF1 inhib = HSF1 inhibition; NIH3T3-HGL HSE-luciferase, MG132-induced, luminescence 8 h; stronger effect = lower value; activity change, negative = inhibition, % at 7.5 µM (by protocol); 0.77% of 300,000 active; AID 2098;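 active = more than half of replicate wells show activity change below -50%, luminescence cut by over half; inconclusive = some wells, but at most half, below -50%; inactive = no replicate well below -50%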;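 note: luciferase reports HSF-1 transcriptional activity via heat shock element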
HSF-1 act = increases HSF-1 driven luciferase reporter signal; activation, % at 9 µM; NIH3T3-HGL HSF-1 luciferase reporter, MG132, 8 h; 100% = twice DMSO control signal; 1.7% of 300,000 active;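 active = mean replicate activation of at least 50% with a set share of replicates each reaching 50%; inconclusive = only one of those two conditions met; inactive = mean below 50% and too few replicates reaching it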
Each line names hits and unclear results; the compound was inactive in the other large screens. An excerpt weighted towards active compounds, which were near 3.9% of everything screened.

O=C(C[C@H]1CC[C@H](NS(=O)(=O)c2ccc(F)cc2)[C@@H](CO)O1)NCc1ccncn1	none (no result: Wnt bcat act, MITF TRPM1 HTS, HSF1 inhib, HSF-1 act)
C[C@H]1CCCCO[C@H](CN(C)C(=O)C2CCCCC2)[C@@H](C)CN([C@@H](C)CO)C(=O)c2cc(NS(=O)(=O)c3cccs3)ccc2O1	none (no result: Wnt bcat act, MITF TRPM1 HTS, HSF1 inhib, HSF-1 act)
CC12CCC(C(=O)Nc3nccs3)(OC1=O)C2(C)C (configuration not stated)	none (no result: esBAF inh, MITF TRPM1 HTS)
CCOc1ccc(NC(=O)c2ccc(Br)o2)c([N+](=O)[O-])c1	esBAF inh 50
CCCCn1c(=O)[nH]c(=O)c2c1nc(Cn1ncc(Cl)c(Cl)c1=O)n2CCC	HSF1 inhib -93.0
C[C@@H]1CN([C@H](C)CO)C(=O)c2cc(NC(=O)Nc3ccccc3)ccc2O[C@@H]1CN(C)S(=O)(=O)c1ccc(Cl)cc1	none (no result: Wnt bcat act, MITF TRPM1 HTS, HSF1 inhib, HSF-1 act)
CN(C)c1ccc(C(C[N+](=O)[O-])c2c(N)n(C)c(=O)n(C)c2=O)c(F)c1C#N (configuration not stated)	HSF-1 act 66
CC(C)S(=O)(=O)c1cnc(N2CCOCC2)nc1N	Wnt bcat act 40 (no result: esBAF inh, MITF TRPM1 HTS)
c1ccc2cc(C3OCC4(CCCC4)CO3)ccc2c1	esBAF inh 71.2 (no result: MITF TRPM1 HTS, HSF1 inhib, HSF-1 act)
CCN(CC)CCCNC(=O)c1ccc2c3n(nc2c1)-c1ccc(Cl)cc1CO3	MITF TRPM1 HTS 114.0
O=C(NCCc1ccccc1)C(=O)c1cn(CC(=O)N2CCCC2)c2ccccc12	HSF-1 act 52
CCOC(=O)c1cccc(NC(=O)CCS(=O)(=O)c2cccs2)c1	none (no result: MITF TRPM1 HTS)
CN(C)c1ccc2c(c1)[C@H]1C[C@H](CC(=O)NCc3ccc(Oc4ccccc4)cc3)O[C@@H](CO)[C@H]1O2	none (no result: Wnt bcat act, MITF TRPM1 HTS, HSF1 inhib, HSF-1 act)
COc1cccc(OCc2cc(C(=O)N3CCNC(=O)C3Cc3ccccc3)no2)c1 (configuration not stated)	esBAF inh 51
O=C(c1cc(-c2ccccc2O)on1)N1CCCCCC1	esBAF inh 60, MITF TRPM1 HTS 125
CN=C1S/C(=C\c2ccc(N3CCOCC3)c(F)c2)C(=O)N1C	esBAF inh 70.8 (no result: MITF TRPM1 HTS)
O=C(OCc1c(Cl)cccc1Cl)c1ccccn1	none (no result: Wnt bcat act)
Cc1ccn2cc(-c3ccc(NC(=O)c4ccco4)cc3)nc2c1	Wnt bcat act 46
Cc1nn(C(=O)c2cccs2)c(N)c1-c1ccccc1	Wnt bcat act 47, esBAF inh 85, MITF TRPM1 HTS 90
CC[C@H](C)/C=C(C)/C=C/c1cc2c(cn1)C(=O)[C@@](C)(OC(C)=O)C(O)=C2Cl	none (no result: MITF TRPM1 HTS, HSF1 inhib, HSF-1 act)
CCCNC(=O)Nc1ccc2c(c1)OC[C@@H](C)N(C(C)=O)C[C@H](C)[C@H](OC)CN(C)C2=O	none (no result: Wnt bcat act, MITF TRPM1 HTS, HSF1 inhib, HSF-1 act)
N#C[C@@H]1[C@H](c2ccc(-c3ccccc3F)cc2)[C@H](CO)N1C(=O)C1CC1	none (no result: Wnt bcat act, MITF TRPM1 HTS, HSF1 inhib, HSF-1 act)
O=C(/C=C/c1ccc(Cl)cc1Cl)Nc1cccc(S(=O)(=O)NC2=NCCC2)c1	HSF-1 act 62.6 (no result: esBAF inh)
C[C@H](CO)N1C[C@H](C)[C@H](CN(C)Cc2cccc(O)c2)OCc2cnnn2CCCC1=O	none (no result: Wnt bcat act, MITF TRPM1 HTS, HSF1 inhib, HSF-1 act)
CCN(Cc1ccncc1)C(=O)c1cc(COc2ccc(OC)cc2Cl)on1	esBAF inh 72
Cc1ccc2cc(NC(=O)c3ccccc3)ccc2n1	Wnt bcat act 40
CSc1cnnc2ccccc12	none (no result: esBAF inh, HSF1 inhib, HSF-1 act)
O=C(CSc1nc2ccc(NC(=O)CSc3nnnn3-c3ccccc3)cc2s1)Nc1ccccc1	none (no result: esBAF inh)
O=S1(=O)NC(=NCC(c2ccco2)N2CCCCC2)c2ccccc21 (configuration not stated)	HSF-1 act 85
COc1ccc(C(=O)Nc2cccc(OC(=O)c3ccco3)c2)cc1	MITF TRPM1 HTS 110
COc1ccc(C(=O)Nc2ccccc2NC(=O)c2ccc(OC)cc2)cc1	none
Cc1cccc(-c2cc(C(=O)Nc3ccncc3)c3ccccc3n2)c1	HSF-1 act 63
CC1(C)Cc2c(sc3nc(-c4cccs4)n(N)c(=O)c23)CO1	esBAF inh 72.6 (no result: Wnt bcat act)
CC(C)(C)C1CCc2[nH]c3ccccc3c(=O)c2C1 (configuration not stated)	none (no result: Wnt bcat act)
COC(=O)c1ccc(OCCOc2ccccc2)cc1	esBAF inh 46 (no result: Wnt bcat act)
O/N=C/c1ccc(OCc2ccccc2)c(Br)c1	Wnt bcat act 42, HSF-1 act 66 (no result: esBAF inh)
CN1C(=O)c2cc(NC(=O)Cc3ccccc3)ccc2OC[C@H]2O[C@@H](CC(=O)NC3CCC3)CC[C@H]21	none (no result: Wnt bcat act, MITF TRPM1 HTS, HSF1 inhib, HSF-1 act)
COC(=O)c1ccc(NC(=O)c2cccc(C)c2)cc1	none
CC1CCc2nc(NC(=O)Cc3cccs3)sc2C1 (configuration not stated)	esBAF inh 58, MITF TRPM1 HTS 126
COCCNC(=O)C[C@@H]1CC[C@@H]2[C@H](COC[C@@H](O)CN2S(=O)(=O)c2ccccc2C)O1	none (no result: Wnt bcat act, MITF TRPM1 HTS, HSF1 inhib, HSF-1 act)
COCCNC(=O)C(c1ccc(C)cc1)N(C(=O)CCC(=O)Nc1ccccn1)c1ccc(C)cc1 (configuration not stated)	none
CC12CCC(C(=O)Nc3nc4ccc(Br)cc4s3)(OC1=O)C2(C)C (configuration not stated)	Wnt bcat act 53.3 (no result: esBAF inh)
COCCNC(=O)C(c1ccc(C)cc1)N(C(=O)CCC(=O)Nc1ccccn1)c1ccccc1C (configuration not stated)	HSF-1 act 77.8 (no result: esBAF inh)
Cn1c(=O)cc(OCCCC(=O)Nc2ccc3c(c2)OCCO3)c2ccccc21	Wnt bcat act 64
C/C=C/c1ccc2c(c1)O[C@H](CN(C)C(=O)Cc1ccccc1)[C@@H](C)CN([C@H](C)CO)S2(=O)=O	none (no result: Wnt bcat act, MITF TRPM1 HTS, HSF1 inhib, HSF-1 act)
Cc1ccc(/C=C/C(=O)Nc2ccncc2)o1	none (no result: Wnt bcat act)
C[C@H](CO)N1C[C@H](C)[C@@H](CN(C)Cc2ccccc2)Oc2ccc(NC(=O)C3CC3)cc2CC1=O	none (no result: Wnt bcat act, MITF TRPM1 HTS, HSF1 inhib, HSF-1 act)
NNc1nc(-c2ccccc2Cl)nc2sc3c(c12)CCCC3	Wnt bcat act 45.9 (no result: esBAF inh)
O=[N+]([O-])c1ccccc1-c1nc(-c2ccc(Br)o2)no1	Wnt bcat act 47.2, HSF-1 act inconclusive (no result: esBAF inh)
NC(=O)c1nsc(C(=O)N(c2ccccc2)C(C(=O)NCC2CCCO2)c2cccs2)c1N (configuration not stated)	HSF-1 act 73 (no result: esBAF inh)
Cc1ccc([N+](=O)[O-])cc1S(=O)(=O)Nc1cccc(-c2ccc(N3CCOCC3)nn2)c1	MITF TRPM1 HTS 88
O=C(Nc1ccc2c(c1)OCO2)c1ccccc1	HSF-1 act 58 (no result: esBAF inh)
Fc1ccccc1-c1nc2nc3ccccc3nc2n1CC1CCCO1 (configuration not stated)	HSF-1 act 63 (no result: esBAF inh, MITF TRPM1 HTS)
Fc1cccc(-c2csc(-c3ccno3)n2)c1	none (no result: esBAF inh)
CCc1nc(-c2ccc(-c3ccc(OC)cc3)nc2OC)no1	Wnt bcat act 56.0
Cn1c(=O)c(C(=O)NCc2ccccc2)c(O)c2ccccc21	esBAF inh 45.3 (no result: MITF TRPM1 HTS)
O=C(Nc1cccc([N+](=O)[O-])c1)c1ccc([N+](=O)[O-])o1	none (no result: MITF TRPM1 HTS, HSF1 inhib, HSF-1 act)
O=C(CSc1nc2ccccc2[nH]1)c1ccc2c(c1)OCO2	Wnt bcat act 54 (no result: MITF TRPM1 HTS, HSF1 inhib, HSF-1 act)
COc1ccccc1C(=O)Nc1nc(C)cc(C)n1	none (no result: esBAF inh, MITF TRPM1 HTS)

Compound activity as filed in PubChem.
